# Measurements reported in article PMC4336329 (PLoS ONE, 2015).
# About 14,000 (4.5%) of roughly 310,000 compounds showed an effect of 50% or more. The effect is printed as a negative number. The sample holds strong results, similar compounds and a random draw of the others, so the mix is not that of the screen.
# Molecular target: human ether-à-go-go-related gene (hERG) potassium channel (human, UniProt Q12809)
# Test: primary screen, population patch clamp on CHO cells stably expressing hERG; higher = less effect of the substance
# 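Also: peak tail current of the secondary pulse compared with the same well before compound.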
# Sequence of human ether-à-go-go-related gene (hERG) potassium channel (Q12809 whole entry, looked up): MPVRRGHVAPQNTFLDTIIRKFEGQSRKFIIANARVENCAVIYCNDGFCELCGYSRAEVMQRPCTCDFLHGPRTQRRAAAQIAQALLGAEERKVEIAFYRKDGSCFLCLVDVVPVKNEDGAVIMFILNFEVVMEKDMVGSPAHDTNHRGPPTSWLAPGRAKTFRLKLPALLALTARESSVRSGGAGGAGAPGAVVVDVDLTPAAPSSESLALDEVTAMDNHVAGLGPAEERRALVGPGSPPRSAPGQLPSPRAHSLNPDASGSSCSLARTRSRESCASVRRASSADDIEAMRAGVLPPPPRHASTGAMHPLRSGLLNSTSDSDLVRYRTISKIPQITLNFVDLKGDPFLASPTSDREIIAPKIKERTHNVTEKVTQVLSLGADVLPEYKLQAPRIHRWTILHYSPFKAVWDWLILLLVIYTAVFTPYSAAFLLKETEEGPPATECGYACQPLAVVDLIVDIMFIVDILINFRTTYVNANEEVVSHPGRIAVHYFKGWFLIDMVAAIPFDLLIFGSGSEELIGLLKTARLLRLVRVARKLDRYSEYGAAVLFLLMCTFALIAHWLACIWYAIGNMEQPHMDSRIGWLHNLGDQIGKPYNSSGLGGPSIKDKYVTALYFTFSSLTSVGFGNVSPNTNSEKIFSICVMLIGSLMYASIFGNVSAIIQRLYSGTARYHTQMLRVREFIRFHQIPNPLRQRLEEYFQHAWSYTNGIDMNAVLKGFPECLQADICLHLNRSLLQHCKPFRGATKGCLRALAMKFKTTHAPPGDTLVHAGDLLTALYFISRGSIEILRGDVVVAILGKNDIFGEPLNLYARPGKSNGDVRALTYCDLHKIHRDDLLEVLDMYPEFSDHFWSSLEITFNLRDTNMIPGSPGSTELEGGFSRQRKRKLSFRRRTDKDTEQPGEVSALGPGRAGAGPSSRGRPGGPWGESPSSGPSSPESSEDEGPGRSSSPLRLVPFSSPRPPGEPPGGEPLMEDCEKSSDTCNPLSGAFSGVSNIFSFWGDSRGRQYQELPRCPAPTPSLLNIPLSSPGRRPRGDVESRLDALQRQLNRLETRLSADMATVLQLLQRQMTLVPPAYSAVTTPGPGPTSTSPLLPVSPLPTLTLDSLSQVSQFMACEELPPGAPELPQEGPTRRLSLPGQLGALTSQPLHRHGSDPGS
row,Structure (SMILES),"hERG current change (%, negative = inhibition) at 10uM [%]"
1,Cc1cc(C)nc(N2CCC(C(=O)NC3CCCc4ccccc43)CC2)n1 (stereo not shown),17.6
2,O=C(Nc1ccc(S(=O)(=O)Nc2cnc3ccccc3n2)cc1)c1ccccc1Br,-10.5
3,COC(=O)c1ccc(CN2CCN(CCCc3ccccc3)C(CCO)C2)cc1 (stereo not shown),-64.1
4,COc1cccc(C(=O)C2CCCN(C(=O)CCc3scnc3C)C2)c1 (stereo not shown),-12.7
5,COc1ccc(NS(=O)(=O)c2cccc(C(=O)N3CCN(Cc4ccc5c(c4)OCO5)CC3)c2)cc1,-76.8
6,O=C(Cn1c(=O)c2cccn2c2ccccc21)NCCCN1CCCCC1,3.5
7,CC(C)Cc1ccc(CN2CCCC(NC(=O)CCN3CCCO3)C2)cc1 (stereo not shown),-43.4
8,O=P1(O)C=C(c2ccccc2)OC(c2ccccc2)=C1,23.9
9,CN(C)S(=O)(=O)c1ccc(Cl)c(NC(=O)CSc2nc3c(cc2C#N)C(=O)CC(C)(C)C3)c1,-65.3
10,O=C(/C=C/c1ccco1)NCCCN1CCN(CCCNC(=O)/C=C/c2ccco2)CC1,-43.5
11,N#Cc1cccnc1N1CCN(C(=O)c2cccs2)CC1,-1.7
12,O=C(CCN1C(=O)c2ccccc2C1=O)N1CCN(Cc2ccc(Cl)cc2Cl)CC1,-53.4
13,CN(C(=O)c1ccc(NC(=O)Cc2ccc(NC(=O)C3CCN(C(=O)C4CCCC4)CC3)cc2)cc1)C1CC1,22.8
14,COc1cccc(CNC(=O)CCNS(=O)(=O)c2cccs2)c1,-5.11
15,CCC1CCCCN1CCCNC(=O)C1CCN(Cc2nc(-c3ccc(Cl)cc3)oc2C)CC1 (stereo not shown),-42.2
16,O=C(Nc1ccc(Cl)cc1)OCc1cc(-c2ccccc2Cl)on1,7.51
17,CC(C)CC(=O)NC(=S)Nc1ccccc1C(=O)Nc1ccccc1,8.01
18,Cc1ccc(C(=O)N/N=C\c2ccc(OC(=O)c3cccc(F)c3)cc2)cn1,11
19,COc1ccc(NC(=O)CSc2nnc(-c3ccccn3)n2N)cc1Cl,-2.27
20,CCCOc1ccc(N2C(=O)CC(NCCNc3ccc([N+](=O)[O-])cn3)C2=O)cc1 (stereo not shown),-72.5
21,O=C1C=C(c2ccccc2)CC(/C=C/c2ccccc2)C1 (stereo not shown),-2.91
22,CC(C)Oc1ccc(C(=O)Nc2ccc(N3CCCCC3)cc2)cc1,-2.32

row,Structure (SMILES),"hERG current change (%, negative = inhibition) at 10uM [%]"
1,Cc1cccc(CC(=O)NCCS(=O)(=O)N2CCN(c3cccc(Cl)c3)CC2)c1,-20.2
2,Cc1ccccc1C(=O)c1cccn1CC(=O)NCCCc1ccccc1,9.69
3,CCCC(=O)NC(=S)Nc1sc2c(c1C(N)=O)CCC2,11.7
4,C=CCNC(=O)/C(=C/c1cccc([N+](=O)[O-])c1)NC(=O)c1ccccc1,-31.2
5,Cc1ccc(C(=O)C2=C(O)C(=O)N(CCCN3CCOCC3)C23C(=O)N(C)c2ccccc23)o1 (stereo not shown),27.9
6,COc1ccccc1N1CCN(S(=O)(=O)c2ccccc2F)CC1,-23.3
7,NS(=O)(=O)c1ccc(CCNC(=O)[C@@H]2CCCN2S(=O)(=O)c2ccccc2F)cc1,-2.88
8,CCc1cc2cc(C(=O)Nc3ccc(F)cc3)sc2s1,3.32
9,O=C(NCCc1nc2ccccc2[nH]1)/C(=C/c1ccco1)NC(=O)c1ccco1,-17.3
10,COc1ccc(N2CC(C(=O)N3CCC(c4nc5ccccc5[nH]4)CC3)CC2=O)cc1 (stereo not shown),-19.3
11,O=C(NCCS(=O)(=O)N1CCN(c2cccc(Cl)c2)CC1)c1ccco1,-73.8
12,COc1ccc(CCNC(=O)c2cc3c(=O)n4cccc(C)c4nc3n(CC3CCCO3)c2=N)cc1 (stereo not shown),-75.2
13,CCCCn1c(Nc2ccccc2)nc2ccccc21,24.7
14,Cc1nonc1NC(=O)CSc1nnc(-c2ccoc2C)n1C,4.89
15,O=C(CN(Cc1ccc2c(c1)OCO2)C(=O)CNC(=O)c1ccco1)NC1CCCCC1,-7.83
16,O=C(O)CC(SCC(=O)Nc1ccccc1)C(=O)O (stereo not shown),23
17,O=C1C2CCCCN2C(=O)N1CCCCN1CCN(c2ccc([N+](=O)[O-])cc2)CC1 (stereo not shown),-75.8
18,N#Cc1ccc(CN2CCN(C(=O)c3ccc(S(=O)(=O)NCc4ccco4)cc3)CC2)cc1,-59.8
19,CCN1CCN(CC(O)COC(c2ccccc2)c2ccccc2)CC1 (stereo not shown),-17.1
20,CCC(C)(C)NC(=O)C(c1ccc(OC)cc1)N(C(=O)CCC(=O)Nc1cc(C)on1)c1ccc(OC)c(OC)c1 (stereo not shown),3.38
21,Cc1ccc(S(=O)(=O)N2CCN(Cc3ccccc3)CC2)c(C)c1N(C)S(=O)(=O)c1ccccc1,5.81
